A selection: hits, their analogues and other compounds. The true share with any hit is near 3.4%.
esBAF inh = blocks esBAF chromatin remodeling in mouse ES cells; Bmi1-luciferase knock-in reporter, 24 h; 100% = twice the neutral-well signal; reporter increase, % at 12.5 µM; 350,000 compounds, 2% hits; AID 602393; in the data active = activation above about 40%; inconclusive = no clear call, values can overlap the other calls;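 also: 0% = median of the plate's neutral control wells and 100% = double that signal; a rise in the Bmi1 reporter signal indicates esBAF inhibition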
HSF1 inh = HSF1 inhibition. NIH3T3-HGL HSE-luciferase, MG132-induced, luminescence 8 h; active compounds read low. activity change, negative = inhibition, % at 7.5 µM (by protocol). 300,000 compounds, 0.77% hits;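 active = more than half of replicate wells show activity change below -50%, luminescence cut by over half; inconclusive = some wells, but at most half, below -50%; inactive = no replicate well below -50%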;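 also: luciferase reports HSF-1 transcriptional activity via heat shock element; 0% = median of DMSO wells and -100% = zero luminescence signal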
HSF-1 act = increases HSF-1 driven luciferase reporter signal; NIH3T3-HGL HSF-1 luciferase reporter, MG132, 8 h; 100% = twice DMSO control signal; activation, % at 9 µM; 300,000 compounds, 1.7% hits;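 active = mean replicate activation of at least 50% with a set share of replicates each reaching 50%; inconclusive = only one of those two conditions met; inactive = mean below 50% and too few replicates reaching it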;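 also: 0% = median of the neutral control wells and 100% = twice that signal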
Vif imaging = HIV Vif inhibition; HEK293T cells, Vif self-association by quenched fluorescence, imaging, 24 h; inhibition, % at 7.49 µM; 340,000 compounds, 0.35% hits; AID 602346; in the data active = inhibition above about 50%, passing the limit was not always enough; inconclusive = no clear call, values can overlap the other calls; inactive = below about 31%
The depositor's hits bear a star; ? = inconclusive; / = not tested or not shown.

SMILES	esBAF inh	HSF1 inh	HSF-1 act	Vif imaging
Cc1nc2ccccc2c2oc(C(=O)NCc3ccccn3)cc12	-0.5	20.7	52.2*	-11.7
CCc1ccc(NC(=S)N2CCCC2)cc1	49.0*	/	/	-2.6
C=CCSc1nnc(CNS(=O)(=O)c2ccc(C)cc2)n1C	/	-5.8	-12.6	/
COCCn1c(C)cc(/C=N/NC(=O)c2cc3ccccc3cc2O)c1C	46.7*	/	/	-4.0
CNC[C@H]1OCCCC[C@H](C)Oc2ccc(N(C)C)cc2C(=O)N([C@H](C)CO)C[C@@H]1C	4.4	/	/	/
O=C(c1ccccc1)N1CCc2ccccc21	/	-5.5	-8.5	/
COCCNC(=O)C[C@H]1C=C[C@@H](NS(=O)(=O)c2ccc(C)cc2)[C@H](CO)O1	-1.6	/	/	/
COCCCNC(=O)c1cn(CC(C)C)c(=O)c2c1c1ccccc1n2C	-1.9	-74.5*	-81.6	-4.0
CNC[C@@H]1Oc2ncc(C#CC3CCCCC3)cc2C(=O)N([C@H](C)CO)C[C@@H]1C	-4.3	/	/	/
O=C(NCC[C@H]1CC[C@H](NS(=O)(=O)c2cccc(F)c2)[C@H](CO)O1)c1cnccn1	-4.2	/	/	/
Cc1cccc(-n2ncc3c(N)ncnc32)c1	26.9	3.8	24.3	-5.8
CCc1ccc(OCC(=O)N2c3ccccc3CCc3ccccc32)cc1	/	-2.3	-13.2	7.3
C[C@H](CO)N1C[C@H](C)[C@H](CN(C)Cc2ccc3c(c2)OCO3)Oc2ccc(NC(=O)CCCCCC(=O)Nc3ccccc3N)cc2CC1=O	-16.4	/	/	/
CCC(=O)NC(c1ccc(OC)cc1)c1cc(Cl)c2cccnc2c1O (centres undefined)	/	-64.5*	-67.7	-2.6
COC(=O)c1sc(-c2ccc(Cl)cc2)cc1NC(=O)/C=C/C(=O)O	/	41.7	66.2*	1.7
COCCn1c(C)cc(C2=NNC(=Nc3ccccc3F)SC2)c1C	-75.1	-88.7*	-89.9	-1.2
COc1cccc(NC(=O)NC2(C(F)(F)F)Oc3ccccc3O2)c1	/	39.3	67.3*	?
S=C(NCc1cccs1)Nc1cccc2ccccc12	/	31.9	56.4*	-1.0
Cc1ccc(OCc2cc(C(=O)N(C)CCc3nc4ccccc4[nH]3)no2)cc1C	4.9	-88.4*	-86.7	-0.9
CCCNC(=O)[C@@H]1[C@@H](CO)[C@@H]2Cn3c(cccc3=O)[C@@H]2N1C(=O)C1CCCC1	-4.7	/	/	/
C[C@H]1CN([C@@H](C)CO)C(=O)c2cc(NC(=O)Cc3cn(C)c4ccccc34)ccc2O[C@H]1CN(C)S(=O)(=O)c1ccccc1	1.9	/	/	/
CN(C)CC(=O)N1[C@@H]2c3ccc(C4=CCCCC4)c(=O)n3C[C@@H]2[C@@H](CO)[C@@H]1C(=O)Nc1nccs1	-0.1	/	/	/
COCOCCn1cc(CN2CCS(=O)(=O)N(Cc3ccc(-c4ccc(Cl)nc4)cc3)C(CC(C)C)C2=O)nn1 (centres undefined)	45.3*	/	/	-2.9
COC(=O)c1[nH]c2ccccc2c1NC(=O)/C=C/c1ccc2c(c1)OCO2	/	23.9	78.2*	-19.1
O=C1CSC(=Nc2ccccc2Cl)N1	/	-7.3	2.3	-1.2
SMILES	esBAF inh	HSF1 inh	HSF-1 act	Vif imaging
C/C=C/c1cnc2c(c1)C(=O)N([C@H](C)CO)C[C@H](C)[C@@H](CN(C)C(=O)Nc1ccc(F)cc1)O2	-0.7	/	/	/
O=C(CSc1cn(Cc2ccccc2)c2ccccc12)Nc1nccs1	73.4*	45.0	64.6*	2.4
Cc1cc(C(=O)COC(=O)c2ccccc2Br)c(C)n1CC1CCCO1 (centres undefined)	/	-91.1*	-91.6	5.0
C/C(=N\NC(=O)c1ccccc1O)C1C(=O)c2ccccc2C1=O	80.5*	10.4	22.9	-10.7
Cc1noc(C)c1NC(=O)N[C@@H]1CC[C@H](CC(=O)Nc2ccccc2)O[C@@H]1CO	-0.4	/	/	/
COCCCn1c(=O)/c(=C\c2ccccc2OC(F)F)s/c1=C(/C#N)C(N)=O	1.8	1.7	-1.0	139.3*
CO[C@H]1CN(C)C(=O)c2cc(NC(C)=O)ccc2OC[C@H](C)N(Cc2ccccc2C(=O)O)C[C@@H]1C	-8.5	/	/	/
O=C(Nc1ccc(Cl)cc1)C1C2CCCCC21 (centres undefined)	72.5*	36.1	78.7*	0.3
O=C(Nc1nc2ccc(Cl)cc2s1)C1CC1	/	28.4	40.0	-12.2
O=C(CNC(=O)c1ccco1)Nc1ccc(Br)cc1	42.4*	6.3	5.1	-5.2
C[C@H]1CN([C@@H](C)CO)C(=O)c2cccc(NC(=O)c3ccncc3)c2O[C@H]1CN(C)S(=O)(=O)c1ccc(Cl)cc1	-2.1	/	/	/
Cc1ccccc1Cn1c(-c2cncs2)nc2ccccc21	/	65.0	68.7*	12.1
COc1cc(-c2cc(=O)c3c(O)c(OC)c(OC)c(O)c3o2)ccc1O	6.8	4.4	-5.7	62.4*
N/C(=N\OC(=O)c1ccccc1Cl)c1cccnc1	22.3	16.1	46.6	-10.9
CCOC(=O)c1sc(NC(=O)c2cccs2)cc1C	64.5*	18.2	?	37.2
Cc1cc(C(=O)OCC(=O)N2CCOCC2)c(C)n1-c1ccccc1	18.6	/	/	6.2
CC(NC(=O)c1noc2c1CCCCC2)c1ccccc1 (centres undefined)	44.8*	8.2	-14.7	-2.1
CN1C(=O)C2(c3ccccc31)N(C)CC(c1ccccn1)C21SC(=S)N(Cc2ccco2)C1=O (centres undefined)	/	34.2	84.9*	/
CO[C@@H]1CN(C)C(=O)c2ccc(NS(=O)(=O)c3cn(C)cn3)cc2OC[C@@H](C)N(CC2CC2)C[C@H]1C	-3.7	/	/	/
Cc1ccc2nc(-c3ccc(F)cc3)c(Cc3cccc(Cl)c3)n2c1	47.8*	/	/	13.5
COc1ccc(C(=O)N2CCn3c2nc2ccccc23)cc1	?	-0.1	9.1	-6.5
O=C(NC(=S)Nc1nc(-c2ccccc2)cs1)c1ccco1	-1.9	12.2	23.8	-5.2
COc1c(C(=O)Nc2ccc(Br)cn2)ccc2ccccc12	49.0*	7.1	33.1	-15.7
OCCCNc1cc(-c2ccnc(Nc3cccc(Cl)c3)n2)ccn1	-78.9	-58.3*	-65.9	-11.8
O=C(CCCN1C(=O)c2ccccc2C1=O)Nc1nncs1	-4.7	2.1	-6.3	59.9*
SMILES	esBAF inh	HSF1 inh	HSF-1 act	Vif imaging
O=S(=O)(Nc1ccc2c(c1)nc1n2CCN(Cc2ccccc2)C1)c1ccccc1	/	-1.8	3.8	1.9
Cc1ccc2nc(NC(=O)C3CC3C)sc2c1 (centres undefined)	71.7*	9.3	38.0	-39.5
C[C@@H]1CN([C@@H](C)CO)C(=O)c2cc(-c3ccc(F)cc3)cnc2O[C@@H]1CN(C)CC1CC1	-1.2	/	/	/
COc1ccc(NC(=O)N(C)C[C@@H]2Oc3ccc(NC(=O)C4CC4)cc3CC(=O)N([C@@H](C)CO)C[C@H]2C)cc1	-0.9	/	/	/
OCCc1ccc(-c2ccc(Cl)cc2)o1	51.6*	8.8	26.6	-1.1
CC(C)c1ccccc1-n1c(-c2cccnc2)n[nH]c1=S	/	-65.1*	-71.3	2.3
CCCc1cc(=O)oc2cc(OCC(=O)N3CCc4ccccc43)ccc12	-5.5	-3.0	-10.5	20.1
O=C(C[C@H]1C[C@@H]2c3cc(NC(=O)NC4CCCC4)ccc3O[C@@H]2[C@@H](CO)O1)NCc1ccc(-c2ccccc2)cc1	4.5	/	/	/
S=C(NCc1ccccn1)Nc1ccc(Cl)cc1Cl	49.4*	27.3	44.2	-3.9
CCCNC(=O)N[C@H]1CC[C@@H](CC(=O)N2CCN(C)CC2)O[C@H]1CO	-7.0	/	/	/
O=C(Cc1ccccc1)Nc1ccc2c(c1)CCC2	/	9.5	?	-6.2
